From PubChem BioAssay come the findings set out here.

The target of experiment [1] is Tumor necrosis factor receptor superfamily member 10B (Homo sapiens) (UniProt O14763). Description: viability loss of caspase-8 NB7 cells with TRAIL – with/without TRAIL, luminescence panel, confirmation (AID 651596). Conditions: NB7 neuroblastoma + caspase-8, TRAIL sensitization, NB7 Caspase-8, with TRAIL, mean of runs, at 10 µM, stronger effect = higher value.
Test in experiment [2]: as above
Conditions: NB7 neuroblastoma + caspase-8, without TRAIL, NB7 Caspase-8, without TRAIL, mean of runs, at 10 µM.

Molecules are shown by their SMILES.

Chain of Tumor necrosis factor receptor superfamily member 10B (Homo sapiens) (O14763 whole entry, looked up): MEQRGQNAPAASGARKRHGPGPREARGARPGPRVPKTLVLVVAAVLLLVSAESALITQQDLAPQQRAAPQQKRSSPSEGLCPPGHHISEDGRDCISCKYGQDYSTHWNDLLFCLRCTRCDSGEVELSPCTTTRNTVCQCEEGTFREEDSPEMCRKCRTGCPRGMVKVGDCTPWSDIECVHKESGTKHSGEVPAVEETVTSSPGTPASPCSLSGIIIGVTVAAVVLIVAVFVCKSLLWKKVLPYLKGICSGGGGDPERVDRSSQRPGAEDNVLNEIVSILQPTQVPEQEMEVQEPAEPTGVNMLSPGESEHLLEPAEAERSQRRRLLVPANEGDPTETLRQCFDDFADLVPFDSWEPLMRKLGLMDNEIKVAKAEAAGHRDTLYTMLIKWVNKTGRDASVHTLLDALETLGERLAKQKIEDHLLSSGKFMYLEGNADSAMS

On to `O=c1c2c3c(sc2nc2n1N=C(c1cccs1)CS2)CCCC3`, for which the activity in experiment [1] was found to be 74.5%; in experiment [2] it was 77%.

`CC1Oc2ccccc2C=C1/C=N/NC(=O)c1ccccc1O` (stereo not given): the activity was determined as 46.1% in experiment [1] and 44.9% in experiment [2].

For `Nc1nccc(-c2cc(-c3ccc(Cl)cc3Cl)no2)n1`, the activity in experiment [1] amounted to 62.4%; in experiment [2], 56.9%.

As for `Cc1ccccc1-c1nnc(SCC(=O)Nc2cccnc2Cl)o1`, the activity stood at 68.8% in experiment [1] and 61% in experiment [2].

In the case of `S=c1nc[nH]c2nc[nH]c12`, the activity was 64.5% in experiment [1] and 69% in experiment [2].

On to `C=CCOC(=O)c1sc(NC(=O)c2ccco2)nc1C`, for which the activity was 39.1% in experiment [1] and 40.2% in experiment [2].

For `Cc1ccc(Cn2ccsc2=NC(=O)CCl)cc1`, the activity in experiment [1] came to 99.2%; in experiment [2], 99%.

For `Cc1cccc(N2CCN(S(=O)(=O)c3ccc4c(c3)NC(=O)C(C)S4)CC2)c1C` (stereo not given), the activity is -0.6% in experiment [1] and -25.6% in experiment [2].

On to `Clc1ccccc1-c1nnc(-c2ccc3c(c2)OCO3)o1`, for which the activity in experiment [1] is 53.9%; in experiment [2], 50.7%.

For the molecule `O=S(=O)(c1ccc2c(c1)C(=NO)c1cc(S(=O)(=O)N3CCCCC3)ccc1-2)N1CCCCC1`, the activity came to 98.8% in experiment [1] and 99.3% in experiment [2].

As for `COc1cccc2oc3cc(C#CC4(O)CCCCC4)ccc3c(=O)c12`, the results for the activity in experiment [1] and in experiment [2] were 71.2% and 68.8%, respectively.

For `CC1CCC(C(C)C)C(OC(=O)Cn2c(-c3ccc(Cl)cc3)[n+](C)c3ccccc32)C1` (stereo not given), the activity in experiment [1] was 76.7%; in experiment [2], 62%.

In the case of `CCOc1ccc(CN(C)C(=O)[C@H](Cc2ccccc2)NC(=O)OCc2ccccc2)cc1OC`, the figures for the activity in experiment [1] and in experiment [2] were -12.3% and 1.82%, respectively.

On to `CCCn1c(C)cc(C(=O)COC(=O)c2cc(=O)[nH]c3ccccc23)c1C`, for which the activity in experiment [1] came out at 61.2%; in experiment [2], 59.1%.

Consider `Cc1ccc2nc(-c3ccc(NC(=O)COC(=O)c4ccc(Br)o4)cc3)sc2c1`, for which the values for the activity in experiment [1] and in experiment [2] were 62% and 67.4%, respectively.

Consider `CCOc1ccc(C(=O)Nc2cc(C)ccn2)cc1`, for which the activity in experiment [1] worked out at 95.2%; in experiment [2], 96.3%.

On to `COc1ccc2nc(-c3ccccn3)ccc2c1`, for which the results for the activity in experiment [1] and in experiment [2] were 82.1% and 77.5%, respectively.

With `CCSc1ccc(-c2cc(NC=O)c3ncc(-c4cccc(C(=O)NCCN(C)C)c4)n3c2)cc1`, the activity turned out to be 50.4% in experiment [1] and 87.7% in experiment [2].

Turning to `Cc1ccsc1C(=O)Nc1ccc2c(c1)OCCO2`, the activity in experiment [1] was 53.2%; in experiment [2], 45.1%.

Consider `Cc1cccc(-n2ncc3c(NC(C)C)ncnc32)c1`, for which the activity in experiment [1] turned out to be 63.2%; in experiment [2], 64.7%.

With `O=C(CCl)Nc1ccccc1Sc1ccccc1`, the activity in experiment [1] came out at 83.2%; in experiment [2], 87.8%.

Turning to `CCCn1c(Nc2nc3ccccc3n2C)nc2ccccc21`, the activity in experiment [1] was 38.1%; in experiment [2] it was 50.4%.

Turning to `CC(=O)c1sc(NC(=O)c2cc(=O)c3ccccc3o2)nc1C`, the activity in experiment [1] was 51.1%; in experiment [2] it was 50.8%.

Take `N#C/C(=C(/O)c1ccc([N+](=O)[O-])s1)c1nc2ccccc2[nH]1`: the activity in experiment [1] stood at 36.3%; in experiment [2], 25%.

In the case of `CCc1nnc(NC(=O)CSc2nc(C)cc(C)c2C#N)s1`, the activity came to 81.2% in experiment [1] and 80% in experiment [2].

Take `COc1ccc2nc(Cl)c(/C=N/Nc3ccccn3)cc2c1`: the activity in experiment [1] came to 64.5%; in experiment [2], 59.5%.

On to `Cc1ccnc(NC(=O)CCC2CCCCC2)c1`, for which the activity in experiment [1] was found to be 60.2%; in experiment [2], 46.5%.

With `Cc1ccc(-n2[nH]c(C)c(C=Nc3ccc4[nH]c(=O)[nH]c4c3)c2=O)cc1C`, the activity was determined as 51.4% in experiment [1] and 41.5% in experiment [2].

In the case of `O=C(Nc1nc(-c2nc3ccccc3s2)cs1)C1CC1`, the activity came out at 59% in experiment [1] and 69.9% in experiment [2].

Regarding `CCC(=O)Nc1cc2nn(-c3ccc(OC)cc3)nc2cc1C`, the activity was 62.5% in experiment [1] and 61.8% in experiment [2].

On to `Cc1cc(C(=O)COC(=O)c2cccnc2Cl)c(C)n1C`, for which the results for the activity in experiment [1] and in experiment [2] were 62.8% and 40.4%, respectively.

On to `O=C(/C=C/c1ccc([N+](=O)[O-])cc1)Nc1ncc([N+](=O)[O-])s1`, for which the activity is 69.1% in experiment [1] and 68.5% in experiment [2].

For the molecule `CN1/C(=C\C(=O)c2cccs2)Sc2ccccc21`, the activity was 63% in experiment [1] and 61% in experiment [2].

On to `COc1ccc(Oc2c(Cl)cnn(-c3ccc(F)cc3)c2=O)cc1`, for which the activity in experiment [1] was determined as 98%; in experiment [2], 94.2%.

In the case of `CCn1nnc(NC(=O)c2ccc(C(C)(C)C)cc2)n1`, the values for the activity in experiment [1] and in experiment [2] were 69.1% and 75.2%, respectively.

For the molecule `NC(=S)NN=C1c2cc(OCCN3CCOCC3)ccc2-c2ccc(OCCN3CCOCC3)cc21`, the figures for the activity in experiment [1] and in experiment [2] were 99% and 99.5%, respectively.

Take `O=C(CC(Nc1ccc(Cl)cc1)C(=O)O)c1ccccc1` (stereo not given): the activity is 60.6% in experiment [1] and 73.2% in experiment [2].

Regarding `CCc1ccc(OCc2nc(-c3ccccn3)no2)c(Br)c1`, the activity in experiment [1] is 50%; in experiment [2], 46.4%.

For the molecule `Cc1oc(-c2nc3ccccc3n2C)cc1C(=O)c1ccccc1`, the activity in experiment [1] is 81.4%; in experiment [2], 81%.

On to `O=C(Nc1ccncc1)c1ccc(-c2ccccc2)cc1`, for which the activity was determined as 24.3% in experiment [1] and 21% in experiment [2].

`Cc1ccc(C)c(NC(=S)NC(NC(=O)Cc2cccc3ccccc23)C(Cl)(Cl)Cl)c1` (stereo not given): the activity came to 82.6% in experiment [1] and 87.8% in experiment [2].

As to `COc1ccc(C(C(=O)NC2CCCCC2)N(C(=O)CCl)c2ccccc2Cl)cc1` (stereo not given), the activity is 98.8% in experiment [1] and 97.2% in experiment [2].

For `c1ccc(CNc2nc(NCC3CC3)nc3cc(-c4ccccc4)sc23)cc1`, the activity was found to be 15.9% in experiment [1] and 16.7% in experiment [2].

As to `C#CC(=O)N(c1ccc(OC)c(OC)c1)C(C(=O)NC1CCCC1)c1cccs1` (stereo not given), the activity in experiment [1] stood at 99.3%; in experiment [2], 99.5%.

Regarding `c1ccc2c(c1)COc1c3cc4c(cc3nn1-2)OCO4`, the values for the activity in experiment [1] and in experiment [2] were 67.7% and 53.8%, respectively.
